Among the data in PubChem BioAssay (NCATS) are Potency, activity, negative = cell killing and activity change, negative = cytotoxicity values, retold here.

Several values for one entry are separate records, joined by “and”; a condition that tells them apart may be missing. Equal entries are not always repeated. Inconclusive results are not listed. More than one record can exist for a structure, and the calls need not agree. Activity calls are given as the source filed them. Calls come from the whole dose curve; as a rule, active = well fitted curve in the direction sought with a large enough effect; inconclusive = small, poorly fitted or top-dose-only effect, or another doubt; inactive = no such curve, though single readings can be large; an effect the other way counts as inactive or inconclusive. Non-standard residues stand in square brackets, D forms with d. Residues, ends and D or L forms follow the SMILES beside them. *: point of attachment. Sta = CC(C)C[C@H](N)[C@@H](O)CC(=O)O; Isovaleryl = CC(C)CC(=O)*

For experiment [1], the system named is Es-2. Kind of experiment: Primary qHTS to identify gynecologic anti-cancer compounds using libraries of approved drugs and bioactive compounds (AID 1345084). Note: nearly all actives have a fitted effect of over 55% in size. The conditions noted are these: Gynecologic cancer cell panel viability, ATPlite luminescence, 48 h; series mostly up to 57.5 µM. Summed up: (§1)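 Cytotoxicity screen measuring ATP content by luciferase luminescence. Each compound is applied at five concentrations for 48 h at 37 C with 5% CO2.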
(In general: Quantitative high-throughput screening tests each substance at several concentrations.)

For experiment [2], the system named is HeLa. Described as above. The conditions noted are these: Gynecologic cancer cell panel viability, ATPlite luminescence, 48 h; series mostly up to 57.5 µM. Summed up:
as §1
In general terms: In ATP-based viability assays light output follows the ATP content of the culture.

The test system of experiment [3] is Hek293T. The description is as above. The conditions noted are these: Gynecologic cancer cell panel viability, ATPlite luminescence, 48 h, control line for the selectivity index; series mostly up to 57.5 µM. Put shortly:
as §1

In experiment [4] the test system is JEG-3. The experiment is described as above. The following applies: Gynecologic cancer cell panel viability, ATPlite luminescence, 48 h; series mostly up to 57.5 µM. Put shortly: as §1
Experiment [5] relates to OV90. The description is as above. The following applies: Gynecologic cancer cell panel viability, ATPlite luminescence, 48 h; series mostly up to 57.5 µM. Put shortly: as §1
Experiment [6] has as its system PA-1. The description is as above. The following applies: Gynecologic cancer cell panel viability, ATPlite luminescence, 48 h; series mostly up to 57.5 µM. Put shortly: as §1
In experiment [7] the test system is SKOV3. The description is as above. The following applies: Gynecologic cancer cell panel viability, ATPlite luminescence, 48 h; series mostly up to 57.5 µM. Put shortly:
as §1

Experiment [8] concerns Tov-21-G. The experiment is described as above. The conditions noted are these: Gynecologic cancer cell panel viability, ATPlite luminescence, 48 h; series mostly up to 57.5 µM. Summed up:
as §1

Experiment [9] deals with Tov112D. The experiment is described as above. The conditions noted are these: Gynecologic cancer cell panel viability, ATPlite luminescence, 48 h; series mostly up to 57.5 µM. Put shortly:
as §1

Experiment [10] in a line: Drug repurposing screens with cells derived from glioblastoma tumor samples (AID 1345199). Note: nearly all actives have a fitted effect of over 40% in size. The conditions noted are these: GBM patient neurospheres viability, ATP luminescence, 48 h. Put shortly:
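Four patient lines of CD133+ GBM neurospheres were screened at several concentrations; hits were retested in those lines plus three slower-growing GBM lines, using 48-hour treatment and ATP-based viability.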

[11] abbreviates: at 45.9 µM (top of the series), tumour line B.
Where [12] appears, read: at 45.9 µM (top of the series), tumour line D.
[13] abbreviates: at 46.1 µM (top of the series), tumour line C.
Setting [14] is: at 46 µM (top of the series), tumour line A.
% is set by controls: 0 for no effect and ±100 for the full control effect; potency is the fitted concentration of half-maximal effect.

As to `NS(=O)(=O)c1cc(C(=O)O)c(NCc2ccco2)cc1Cl`, the Potency result in [1], in [2], in experiment [3], in experiment [4], in [5] and in [6] was “inactive” throughout. The Potency result in experiment [7], in experiment [8] and in experiment [9] was “inactive” throughout. Also, the activity, negative = cell killing in [10] (setting [11]) was -8.22% (inactive); in experiment [10] (setting [12]), -18.4% (inactive); in experiment [10] (setting [13]), 5.25% (inactive).

As to `O=C(O)c1cn(-c2ccc(F)cc2)c2cc(N3CCNCC3)c(F)cc2c1=O`, the Potency entry in experiment [1], in experiment [2], in experiment [3], in [4], in experiment [5] and in experiment [6] was “inactive” in each case. Also, the Potency result in [7], in experiment [8] and in experiment [9] was “inactive” in each case. Besides, the values for the activity, negative = cell killing in experiment [10] (setting [11]), in [10] (setting [12]) and in experiment [10] (setting [13]) were -14.1% (inactive), -2.04% (inactive) and 0.795% (inactive), respectively.

As to `Nc1cccc2c1CN(C1CCC(=O)NC1=O)C2=O` (stereo unspecified), the Potency result in experiment [1], in experiment [2], in [3], in experiment [4], in experiment [5] and in experiment [6] was “inactive” in each case. The Potency entry in [7], in [8] and in experiment [9] was “inactive” in each case. Moreover, the activity, negative = cell killing was -18.6% (inactive) in experiment [10] (setting [11]), -1.35% (inactive) in experiment [10] (setting [12]), -28.8% (inactive) in experiment [10] (setting [14]) and -29.8% (inactive) in experiment [10] (setting [13]).

On to `CCN(CCO)CCCC(C)Nc1ccnc2cc(Cl)ccc12` (stereo unspecified), for which the activity change, negative = cytotoxicity in experiment [1] was -1.37% [at 6.55 µM] (inactive) and -0.815% [at 6.55 µM] (inactive); in experiment [2], 2.67% [at 6.55 µM] (inactive) and -11.2% [at 6.55 µM] (inactive); in [3], 9.38% [at 6.55 µM] (inactive) and 2.44% [at 6.55 µM] (inactive); in [4] it was -0.0768% [at 6.55 µM] (inactive) and 4.75% [at 6.55 µM] (inactive); in [5], -3.69% [at 6.55 µM] (inactive); in [6], 16.5% [at 6.55 µM] (inactive) and 2.35% [at 6.55 µM] (inactive). Besides, the activity change, negative = cytotoxicity in [7] was -2.72% [at 6.55 µM] (inactive) and 0.445% [at 6.55 µM] (inactive); in [8] it was 2.96% [at 6.55 µM] (inactive) and -2.5% [at 6.55 µM] (inactive); in experiment [9], 10.4% [at 6.55 µM] (inactive) and 2.64% [at 6.55 µM] (inactive). The activity, negative = cell killing was -10.8% (inactive) in experiment [10] (setting [11]), -19.9% (inactive) in experiment [10] (setting [12]) and 3.19% (inactive) in experiment [10] (setting [13]). In addition, the Potency in experiment [10] (tumour line A) was 11.2 µM (active).

For `Cc1cc(C2CCCCC2)n(O)c(=O)c1`, the Potency in experiment [1] was 14.1 µM (active); in experiment [3], 7.08 µM (active); in experiment [6], 2 µM (active); in [7] it was 10 µM (active); in experiment [9], 7.08 µM (active). In experiment [2], the Potency entry was “inactive”.

Consider `CS(=O)(=O)OCCCCOS(C)(=O)=O`, for which the Potency entry in experiment [1], in experiment [2], in experiment [3], in experiment [4], in [5] and in experiment [6] was “inactive” each time. Besides, the Potency entry in experiment [8] and in experiment [9] was “inactive” throughout. The activity, negative = cell killing in [10] (setting [11]) was -4.65% (inactive); in experiment [10] (setting [12]), -5.18% (inactive); in [10] (setting [14]) it was -16.3% (inactive); in experiment [10] (setting [13]), -0.778% (inactive).

`O=C(NOCC1CC1)c1ccc(F)c(F)c1Nc1ccc(I)cc1Cl`: the Potency entry in experiment [1], in [2], in experiment [3], in experiment [4] and in [7] was “inactive” each time. For the same compound, the Potency in experiment [5] was 7.08 µM (active) and 3.55 µM (active); in experiment [9], 28.2 µM (active) and inactive.

In the case of `CN(C)CCCC1(c2ccc(F)cc2)OCc2cc(C#N)ccc21` (stereo unspecified), the Potency result in experiment [1], in [2], in experiment [3], in experiment [4], in [6] and in experiment [7] was “inactive” in each case. Besides, the Potency result in experiment [8] and in experiment [9] was “inactive” in each case.

Consider `CCCCCCCCOc1ccccc1C(=O)Nc1ccc(C(=O)OCC[N+](C)(CC)CC)cc1`, for which the Potency result in [1], in [2], in [3], in experiment [4], in experiment [5] and in [8] was “inactive” in each case. For the same compound, the Potency entry in [9] was “inactive”. In [10] (setting [13]), the activity, negative = cell killing is -98.5% (inactive). For the same compound, the Potency in experiment [10] (tumour line A) is 14.1 µM (active); in [10] (tumour line B) it was 17.8 µM (active).

As for `Cc1c(C(=O)NN2CCCCC2)nn(-c2ccc(Cl)cc2Cl)c1-c1ccc(Cl)cc1`, the Potency result in experiment [1], in [2], in [4], in experiment [5], in experiment [6] and in experiment [7] was “inactive” each time. In addition, the Potency result in [8] and in [9] was “inactive” throughout. The activity, negative = cell killing in experiment [10] (setting [13]) is -11.3% (inactive). Also, the Potency in experiment [10] (tumour line A) is 5.01 µM (active).

Consider `Nc1ncn([C@H]2C[C@H](O)[C@@H](CO)O2)c(=O)n1`, for which the Potency result in experiment [1], in [2], in [3], in experiment [4], in experiment [5] and in experiment [7] was “inactive” in each case. For the same compound, the Potency result in experiment [8] was “inactive”. Further, the activity, negative = cell killing in [10] (setting [11]) was -23% (inactive); in [10] (setting [12]) it was -5.51% (inactive); in experiment [10] (setting [14]), -24.9% (inactive); in [10] (setting [13]) it was -19.7% (inactive).

Regarding `CC(C)CC(=O)N[C@H](C(=O)N[C@H](C(=O)N[C@@H](CC(C)C)[C@@H](O)CC(=O)N[C@@H](C)C(=O)N[C@@H](CC(C)C)[C@@H](O)CC(=O)O)C(C)C)C(C)C` (Isovaleryl-VV[Sta]A[Sta]-OH), the Potency result in [1], in experiment [2], in [3], in [4], in [5] and in experiment [6] was “inactive” in each case. In addition, the Potency entry in experiment [8] and in experiment [9] was “inactive” throughout. Also, the activity, negative = cell killing was -11.5% (inactive) in experiment [10] (setting [11]), -9.71% (inactive) in [10] (setting [12]), -22.1% (inactive) in [10] (setting [14]) and -23.6% (inactive) in experiment [10] (setting [13]).
